Inconclusive results are not listed. Activity calls are given as the source filed them. Unless noted, the call rests on the fitted dose curve.
Legend:
[1] = Nuclear factor erythroid 2-related factor 2/antioxidant responsive element (Nrf2/ARE) small molecule agonists: qHTS cell viability counter screen in human keratinocytes (AID 1919968; active means well fitted curve in the direction sought with a large enough effect in the repeat runs; an effect the other way counts as inactive or inconclusive; further: nearly all actives have a fitted effect of over 55% in size)
Summary of the method: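 HaCaT ARE reporter line, 1,500 cells/well; 5 h settle, 37 C/5% CO2; cpd in DMSO pinned; 23 h exposure; CellTiter-Fluor, 1 h; fluorescence.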

[2] = Nuclear factor erythroid 2-related factor 2/antioxidant responsive element (Nrf2/ARE) small molecule agonists: luciferase reporter gene qHTS assay in human keratinocytes (AID 1919969); further: nearly all actives have a fitted effect of over 35% in size
[3] = target: Gonadotropin-releasing hormone receptor (Homo sapiens) (UniProt P30968); experiment: Human gonadotropin-releasing hormone receptor (GnRHR) small molecule agonists, calcium flux assay in GnRHR-HEK293 cells (AID 1920063); further: nearly all actives have a fitted effect of over 35% in size
Summary of the method: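 GnRHR-HEK293, 1500 cells/well, 18 h 37 C/5% CO2; Ca dye 1 h 37 C; cpd pinned (DMSO), agonist mode; kinetic FL 480/540, 3 min, 1 s reads; 15 conc, n=3.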

[4] = target: KiSS-1 receptor (Homo sapiens) (UniProt Q969F8); experiment: Human kisspeptin (KISS1R) small molecule agonists, calcium flux assay in KISS1R-HEK293 cells (AID 1920064; active means well fitted curve in the direction sought with a large enough effect in the repeat runs; an effect the other way counts as inactive or inconclusive)
Summary of the method: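 Stable human KISS1R HEK293 line; 18 h plating, 37 C/5% CO2; calcium dye 1 h 37 C; compound pin transfer; kinetic fluorescence Ex/Em 480/540, 3 min.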

[5] = G protein-coupled receptor (GPCR) small molecule agonists, calcium flux assay: HEK293 wild type cell line counter screen (AID 1920065)
Summary of the method: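 Kinetic fluorescence at Ex/Em 480/540, recorded every second over 3 min, served as the read-out after compound addition. Each compound was tested at 15 concentrations in triplicate on cells pre-loaded with calcium dye for 1 h.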

[6] = p53 small molecule agonists, cell-based qHTS assay with human liver microsomes (AID 1963577)
Summary of the method: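 Fluorescence of the beta-lactamase reporter in p53RE-bla cells, detected with LiveBLAzer substrate (2 h, room temperature, dark), served as the read-out after 16 h compound exposure at 37 C with human liver microsomes and NADPH, each 0.5 mg/mL final.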

[7] = p53 small molecule agonists, cell-based qHTS assay with rat liver microsomes (AID 1963578)
Summary of the method: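 Cells carrying a p53 response element–beta-lactamase reporter were plated and rested 5 h, then dosed with compound in DMSO plus rat liver microsomes and NADPH, each at 0.5 mg/mL final. After 16 h at 37 C, LiveBLAzer substrate was added for 2 h.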

[8] = p53 small molecule agonists, cell-based qHTS assay with human liver microsomes: qHTS cell viability counter screen (AID 1963579); further: nearly all actives have a fitted effect of over 45% in size
Summary of the method: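 Cytotoxicity counter screen: p53RE-bla, 4,000 cells/well; 5 h settle, 37 C/5% CO2; cpd + HLM 0.5 mg/mL + NADPH 0.5 mg/mL (final); 16 h, 37 C; CellTiter-Glo, 30 min RT, luminescence.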

[9] = p53 small molecule agonists, cell-based qHTS assay with rat liver microsomes: qHTS cell viability counter screen (AID 1963580); further: nearly all actives have a fitted effect of over 45% in size
Summary of the method: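 HCT-116 p53RE-bla, 4,000 cells/well, 5 h pre-incubation; cpd + rat liver microsomes 0.5 mg/mL + NADPH 0.5 mg/mL (final); 16 h, 37 C; CellTiter-Glo, 30 min RT; luminescence.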

[10] = p53 small molecule agonists, cell-based qHTS assay (AID 1963582; active means well fitted activation curve with a large enough effect in the signal ratio in the repeat runs, not every such curve was filed as active; the % refers to the signal ratio)
Summary of the method: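 Reporter line: p53RE-bla. Pre-incubation 5 h, 37 C, 5% CO2; compound (DMSO, pin tool) 16 h, 37 C; B/G FRET substrate 2 h RT; fluorescence intensity read.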

[11] = target: 5-hydroxytryptamine receptor 2A (Homo sapiens) (UniProt P28223); experiment: 5-hydroxytryptamine receptor 2A (HTR2A) small molecule antagonists, cell-based qHTS assay (AID 1963586); further: nearly all actives have a fitted effect of over 45% in size
Summary of the method: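 Antagonist-mode intracellular calcium assay: DOI (4 nM) added after 5 min compound pre-incubation at room temperature to dye-loaded HTR2A-CHO cells. Fluorescence followed for 3 min, sampled every second.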

[12] = target: 5-hydroxytryptamine receptor 2A (Homo sapiens) (UniProt P28223); experiment: 5-hydroxytryptamine receptor 2A (HTR2A) small molecule agonists, cell-based qHTS assay (AID 1963587); further: nearly all actives have a fitted effect of over 30% in size
Summary of the method: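 Kinetic calcium-flux fluorescence (2 min, 1 sec intervals) after compound addition in agonist mode. HTR2A-CHO cells were cultured 18 h, then dye-loaded 1 h at 37 C.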

[13] = target: Muscarinic acetylcholine receptor M1 (Homo sapiens) (UniProt P11229); experiment: Cholinergic receptor muscarinic 1 (CHRM1) small molecule antagonists, cell-based qHTS assay (AID 1963588); further: nearly all actives have a fitted effect of over 40% in size
Summary of the method: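 CHRM1-CHO calcium-flux assay, antagonist mode. Cells were seeded 18 h, dye-loaded 1 h at 37 C and given compound for 5 min at RT, then acetylcholine was added at 50nM. FDSS fluorescence was read 3 min; 15 concentrations, three runs.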

[14] = cAMP Responsive Elements (CRE) small molecule agonists, cell-based qHTS assay (AID 1963590)
Summary of the method: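 HEK 293T CRE-bla, 2,000 cells/well, 18 h preincubation 37 C/5% CO2; cpds (DMSO) pinned, 3 h; LiveBLAzer B/G FRET substrate, 2 h RT.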

[15] = cAMP Responsive Elements (CRE) small molecule antagonists, cell-based qHTS assay (AID 1963591; active means well fitted inhibition curve with a large enough effect in the signal ratio in the repeat runs, not every such curve was filed as active; the % refers to the signal ratio)
Summary of the method: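 Beta-lactamase reporter read by FRET substrate (LiveBLAzer B/G) after 2 h at room temperature. CRE-bla HEK293T cells had received compound plus 0.25 uM (final) NKH477 for 3 h at 37 °C.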

[16] = target: Beta-2 adrenergic receptor (Homo sapiens) (UniProt P07550); experiment: Adrenergic beta2 receptor (ADRB2) small molecule antagonists, cell-based qHTS assay (AID 1963592); further: series mostly up to about 92 µM; nearly all actives have a fitted effect of over 50% in size
Summary of the method: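 Cells (CHO, stable ADRB2 overexpression) incubated 18-20hr at 37C; compounds added from DMSO; agonist mix (1nM isoproterenol, 100uM IBMX, 25uM Ro-20-1724) added; 0.5hr RT; d2-cAMP and anti-cAMP-cryptate added; 1hr RT; 665/615 nm read.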

[17] = target: D(2) dopamine receptor (Homo sapiens) (UniProt P14416); experiment: Dopamine D2 receptor (DRD2) small molecule agonists, cell-based qHTS assay (AID 1963594); further: nearly all actives have a fitted effect of over 35% in size
Summary of the method: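 cAMP accumulation in DRD2-HEK293 cells measured by HTRF after 1 h detection; compounds added 10 min before NKH477 (200nM […]) forskolin-analogue stimulation, 30 min at room temperature, with Ro20-1724 present at 0.1 mM final.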

[18] = target: D(2) dopamine receptor (Homo sapiens) (UniProt P14416); experiment: Dopamine D2 receptor (DRD2) small molecule antagonists, cell-based qHTS assay (AID 1963595; active means well fitted inhibition curve with a large enough effect in the signal ratio in the repeat runs, with a control signal flat; the % refers to the signal ratio)
Summary of the method: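 Readout: HTRF cAMP, cAMP-d2 competing with cellular cAMP for anti-cAMP cryptate, read after 1 h. Cells: DRD2-HEK293. Conditions: 0.1 mM Ro20-1724, 12 nM quinpirole, 200 nM NKH477, 30 min RT.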

[19] = p53 small molecule agonists, cell-based qHTS assay: qHTS cell viability counter screen (AID 1963581); further: nearly all actives have a fitted effect of over 45% in size
Summary of the method: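 HCT-116 p53RE-bla cells, 4,000/well, plated 5 h before compound pin transfer; 16 h at 37 C; bla substrate 2 h RT; then CellTiter-Glo, 30 min RT, luminescence.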

[20] = target: Beta-2 adrenergic receptor (Homo sapiens) (UniProt P07550); experiment: Adrenergic beta2 receptor (ADRB2) small molecule agonists, cell-based qHTS assay (AID 1963593);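 further: CHO cells stably overexpressing human ADRB2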
Summary of the method: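 CHO cells stably over-expressing ADRB2 were plated overnight at 37C, then dosed with compounds plus a stimulation mix containing 100uM IBMX and 25uM Ro-20-1724 for 0.5hr at room temperature. cAMP was measured by HTRF competition, 1hr.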

Measured: Potency

Chain of D(2) dopamine receptor (Homo sapiens) (P14416 whole entry, looked up): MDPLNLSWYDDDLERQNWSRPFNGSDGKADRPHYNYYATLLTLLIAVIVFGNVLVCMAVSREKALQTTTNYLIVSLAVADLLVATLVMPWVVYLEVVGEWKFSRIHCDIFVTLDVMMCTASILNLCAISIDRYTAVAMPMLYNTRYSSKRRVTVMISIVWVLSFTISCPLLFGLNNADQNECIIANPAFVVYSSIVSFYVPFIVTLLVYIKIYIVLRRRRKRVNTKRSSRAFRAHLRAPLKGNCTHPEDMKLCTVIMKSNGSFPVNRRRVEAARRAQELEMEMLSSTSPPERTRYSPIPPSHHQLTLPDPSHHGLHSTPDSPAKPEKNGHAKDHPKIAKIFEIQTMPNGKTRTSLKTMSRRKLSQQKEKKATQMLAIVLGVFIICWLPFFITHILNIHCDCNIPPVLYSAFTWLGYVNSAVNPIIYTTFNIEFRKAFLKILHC
Chain of Gonadotropin-releasing hormone receptor (Homo sapiens) (P30968 whole entry, looked up): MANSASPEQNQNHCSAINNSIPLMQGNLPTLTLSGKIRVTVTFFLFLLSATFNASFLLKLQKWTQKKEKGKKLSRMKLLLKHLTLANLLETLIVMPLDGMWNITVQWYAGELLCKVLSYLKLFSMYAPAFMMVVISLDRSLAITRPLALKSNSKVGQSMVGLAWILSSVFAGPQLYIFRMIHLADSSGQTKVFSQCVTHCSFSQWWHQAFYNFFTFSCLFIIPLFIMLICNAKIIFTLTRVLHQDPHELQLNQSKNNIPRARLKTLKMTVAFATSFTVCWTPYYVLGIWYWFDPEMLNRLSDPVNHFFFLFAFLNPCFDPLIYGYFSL
Chain of Beta-2 adrenergic receptor (Homo sapiens) (P07550 whole entry, looked up): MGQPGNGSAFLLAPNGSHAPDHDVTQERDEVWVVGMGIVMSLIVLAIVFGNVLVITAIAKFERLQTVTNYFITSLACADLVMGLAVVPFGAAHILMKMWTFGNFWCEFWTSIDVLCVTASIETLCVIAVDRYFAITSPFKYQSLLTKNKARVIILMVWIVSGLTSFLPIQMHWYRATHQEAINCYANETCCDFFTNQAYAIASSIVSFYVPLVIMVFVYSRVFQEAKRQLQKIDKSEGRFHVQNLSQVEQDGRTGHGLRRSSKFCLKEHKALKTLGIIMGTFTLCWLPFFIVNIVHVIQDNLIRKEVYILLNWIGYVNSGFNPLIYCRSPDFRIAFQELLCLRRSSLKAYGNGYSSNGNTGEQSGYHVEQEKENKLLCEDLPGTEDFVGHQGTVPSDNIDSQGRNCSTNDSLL
Chain of KiSS-1 receptor (Homo sapiens) (Q969F8 whole entry, looked up): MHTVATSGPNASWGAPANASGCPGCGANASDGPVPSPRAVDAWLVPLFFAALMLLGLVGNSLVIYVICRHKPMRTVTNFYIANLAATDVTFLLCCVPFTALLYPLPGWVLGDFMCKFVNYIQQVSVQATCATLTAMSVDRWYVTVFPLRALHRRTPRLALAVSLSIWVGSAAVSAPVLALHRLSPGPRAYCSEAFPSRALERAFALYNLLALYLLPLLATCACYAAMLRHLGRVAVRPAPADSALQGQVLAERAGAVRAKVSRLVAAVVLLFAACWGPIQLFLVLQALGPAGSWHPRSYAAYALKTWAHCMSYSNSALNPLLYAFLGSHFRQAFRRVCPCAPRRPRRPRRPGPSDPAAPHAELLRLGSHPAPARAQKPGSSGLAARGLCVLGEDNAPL
Chain of 5-hydroxytryptamine receptor 2A (Homo sapiens) (P28223 whole entry, looked up): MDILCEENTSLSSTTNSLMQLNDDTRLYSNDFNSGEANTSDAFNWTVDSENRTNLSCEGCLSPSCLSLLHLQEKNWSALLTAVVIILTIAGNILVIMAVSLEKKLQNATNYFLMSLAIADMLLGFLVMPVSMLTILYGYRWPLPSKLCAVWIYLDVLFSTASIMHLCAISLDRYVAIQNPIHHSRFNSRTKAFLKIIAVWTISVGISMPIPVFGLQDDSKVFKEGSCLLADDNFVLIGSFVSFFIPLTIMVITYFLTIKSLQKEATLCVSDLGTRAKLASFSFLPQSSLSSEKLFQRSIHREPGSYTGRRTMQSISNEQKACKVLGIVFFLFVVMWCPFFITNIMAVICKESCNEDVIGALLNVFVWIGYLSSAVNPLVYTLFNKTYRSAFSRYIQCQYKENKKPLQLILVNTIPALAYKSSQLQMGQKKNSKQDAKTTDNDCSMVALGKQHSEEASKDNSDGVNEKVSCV
Chain of Muscarinic acetylcholine receptor M1 (Homo sapiens) (P11229 whole entry, looked up): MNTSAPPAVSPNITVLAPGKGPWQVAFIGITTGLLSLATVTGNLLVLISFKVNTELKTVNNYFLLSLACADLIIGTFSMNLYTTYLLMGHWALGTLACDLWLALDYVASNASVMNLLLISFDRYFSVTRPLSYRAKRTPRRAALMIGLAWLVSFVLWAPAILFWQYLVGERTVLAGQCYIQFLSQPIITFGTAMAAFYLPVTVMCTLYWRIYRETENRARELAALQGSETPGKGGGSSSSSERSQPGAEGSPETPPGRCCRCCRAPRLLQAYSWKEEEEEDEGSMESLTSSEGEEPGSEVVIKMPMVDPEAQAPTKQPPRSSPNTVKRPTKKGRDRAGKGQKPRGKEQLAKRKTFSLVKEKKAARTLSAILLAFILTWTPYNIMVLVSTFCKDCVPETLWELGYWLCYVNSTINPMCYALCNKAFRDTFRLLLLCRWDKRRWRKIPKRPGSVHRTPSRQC

O=c1[nH]nnc2ccccc12
not listed: [19] | [20]
inactive: all other assays above

C[C@]12C=CC(=O)C=C1CC[C@@H]1[C@@H]2C(=O)C[C@@]2(C)[C@H]1CC[C@]2(O)C(=O)CO
not listed: [10] | [11] | [12] | [13]
inactive: all other assays above

CC(O)CC(C)(C)O (stereo not given)
not listed: [9] | [17]
inactive: all other assays above

Brc1ccc(Br)c(Br)c1
not listed: [19] | [20]
inactive: all other assays above

C=C(C)CC(C)(C)C
not listed: [10] | [11] | [15] | [18]
inactive: all other assays above

CCCCOC(=O)c1ccc(N)cc1
not listed: [11] | [12] | [13] | [18] | [19]
inactive: all other assays above

COCc1c(C(C)C)nc(C(C)C)c(/C=C/[C@@H](O)C[C@@H](O)CC(=O)O)c1-c1ccc(F)cc1
not listed: [10] | [11] | [12] | [13] | [14] | [15]
inactive: all other assays above
